Screening results (PubChem BioAssay)
In the library only some 21% were active in any assay of this set; here they are far more common.
CYP2C9 inh: human CYP2C9 inhibition. P11712. CYP2C9 Supersomes, luciferin-H conversion, luminescence. inhibition, % at 5 µM. actives 20% (n = 96,000). AID 777;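 active means blocking of liver enzyme CYP2C9 beyond about 50% at 5 µM, limit read from the data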
Target sequence (P11712 whole entry, looked up): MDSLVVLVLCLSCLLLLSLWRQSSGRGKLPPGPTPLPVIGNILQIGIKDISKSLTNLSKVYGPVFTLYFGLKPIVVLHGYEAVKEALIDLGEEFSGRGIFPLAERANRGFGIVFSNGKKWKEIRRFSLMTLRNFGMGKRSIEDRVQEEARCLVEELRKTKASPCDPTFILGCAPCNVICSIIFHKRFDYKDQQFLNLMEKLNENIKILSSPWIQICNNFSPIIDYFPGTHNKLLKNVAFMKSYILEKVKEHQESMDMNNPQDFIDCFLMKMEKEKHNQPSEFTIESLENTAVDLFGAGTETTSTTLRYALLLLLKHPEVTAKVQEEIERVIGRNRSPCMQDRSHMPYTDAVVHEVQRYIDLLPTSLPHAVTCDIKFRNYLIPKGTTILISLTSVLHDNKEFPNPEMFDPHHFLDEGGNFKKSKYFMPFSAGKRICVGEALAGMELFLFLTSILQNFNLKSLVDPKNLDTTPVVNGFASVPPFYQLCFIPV
MRP resist rev: compounds reversing MRP-mediated drug resistance; actives 0.04% (n = 85,000); H69AR cells + 2 uM doxorubicin, CellTiter-Glo, 72 h; differential viability (reversal), % at 10 µM;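 active means viability drop by adding the cancer drug above about 55%, with treated viability meeting a 40% cutoff, limit read from the data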;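 further: larger differential means the compound sensitizes cells more to doxorubicin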
CYP2C19 inhib: human CYP2C19 inhibition | inhibition, % at 5 µM | CYP2C19 Supersomes, luciferin-H EGE luminescence, 30 min | actives 21% (n = 96,000) | P33261;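 active means CYP2C19 inhibition above a set limit at 5 µM in the primary screen, cut at about 50% in these data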
CYP2C19 activ: cytochrome P450 2C19 (human) activation | recombinant CYP2C19, luciferin-H EGE luminescence; hits give high values; 0 = fully inhibited enzyme, 1 = untreated enzyme | activation factor at 5 µM | 96,000 tested, under 10 active | AID 1025;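 active means activation factor of at least 2 at 5 µM in the primary screen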
MRP-1 activ: activators of MRP-1 | H69AR cells + doxorubicin, viability rescue, CellTiter-Glo | viability increase, % at 10 µM | actives 0.61% (n = 140,000) | AID 799;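 active means viability gain under doxorubicin at or above a set limit, the compound median plus 3 SD, cut at about 4.7% in these data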;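 further: MRP-1 overexpressing cells given doxorubicin 25 µM after compound pretreatment; 18-22 h compound pretreatment then 72 h with doxorubicin before readout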
CYP2C9 act: CYP2C9 (human) activation; P11712; recombinant CYP2C9, luciferin-H conversion, luminescence; hits give high values; factor 1 = untreated enzyme, 0 = blocked; activation factor at 5 µM; actives 1.4% (n = 96,000); AID 1024;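 active means activation factor of 2 or more for CYP2C9 at a 5 µM dose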
Each line names hits and unclear results; the compound was inactive in the other large screens.

COc1ccccc1NC(=O)C1=C(C)NC(=O)NC1c1cc(C)cs1 (centres undefined)	none (no result: CYP2C9 inh, MRP resist rev, CYP2C19 inhib, CYP2C19 activ, CYP2C9 act)
N#Cc1nc(COc2ccc(Br)cc2)oc1N1CCCC1	CYP2C9 inh 65, CYP2C19 inhib 99, MRP-1 activ 7.3
CC(C)Cn1cc(C(=O)N2CCN(c3ccccn3)CC2)c2c3ccccc3n(C)c2c1=O	CYP2C9 inh 78
Cc1ccc(NC(=O)C(CC(C)C)NC(N)=O)cc1 (centres undefined)	none (no result: CYP2C9 inh, MRP resist rev, CYP2C19 inhib, CYP2C19 activ, CYP2C9 act)
COC(=O)Nc1ccc(C)c2nsnc12	none
COc1ccc(NC(=O)CNc2cccc(C#N)c2)cc1Cl	none
CC1C/C(=N\NC(=S)NC(C)C)CC(C)(C)C1 (centres undefined)	CYP2C9 inh 51.2, CYP2C19 inhib 88.1
CCCCn1c(C)nc2c(=O)n(C)c(=O)[nH]c21	none
CCOC(=O)C1C(C)=CC(=O)CC1c1ccco1 (centres undefined)	none
Cc1cc(C)n(-c2cc(-c3ccccc3)nc(C)n2)n1	none (no result: MRP resist rev)
Oc1ccc2n[nH]nc2c1	none (no result: CYP2C9 inh, MRP resist rev, CYP2C19 inhib, CYP2C19 activ, CYP2C9 act)
COc1ccccc1N1CCN(C(=O)c2oc3ccc(Br)cc3c2C)CC1	none (no result: CYP2C9 inh, MRP resist rev, CYP2C19 inhib, CYP2C19 activ, CYP2C9 act)
CCOC(=O)C1=C(O)/C(=C/c2ccc(C)o2)SC1=NC(=O)c1ccccc1C	none (no result: CYP2C9 inh, CYP2C19 inhib, CYP2C19 activ, MRP-1 activ, CYP2C9 act)
CC1=C(C(=O)OCC(C)C)[C@]23C(=O)c4ccccc4[C@@]2(O1)OC(N)=C3C#N	none (no result: CYP2C9 inh, CYP2C19 inhib, CYP2C19 activ, CYP2C9 act)
O=C(CCC1CCCC1)N1CCC(N2CCCCCC2)CC1	none (no result: CYP2C9 inh, MRP resist rev, CYP2C19 inhib, CYP2C19 activ, CYP2C9 act)
CCCC1=C(C(=O)OCC)C(c2cc(Cl)cc(OC)c2OCC(=O)OCC)NC(=O)N1 (centres undefined)	CYP2C9 inh 87.5
Cc1occc1-c1nnc(SCC(=O)N2CCCc3ccccc32)n1Cc1ccco1	CYP2C9 inh 50, CYP2C19 inhib 67
CC(=NCCc1ccccc1)C1=C(O)CSC1=O	CYP2C19 inhib 67
O=C(CSc1n[nH]c(-c2cccs2)n1)NCc1cccs1	CYP2C19 inhib 69
Cc1cccc2sc(NC(=O)Cn3cccc3)nc12	CYP2C9 inh 56
CCN(CC)S(=O)(=O)c1cccc(C(=O)OCC(=O)Nc2ccccc2OC(F)F)c1	CYP2C9 inh 88, CYP2C19 inhib 84 (no result: MRP resist rev)
Cc1ccc2oc(-c3cccc(NC(=O)c4ccc(Br)o4)c3)nc2c1	CYP2C9 inh 53
CCC(=O)Nc1ccc(S(=O)(=O)N2CCc3ccccc3C2)cc1	CYP2C19 inhib 86.2
COC(=O)c1ccc(Sc2ccccn2)c([N+](=O)[O-])c1	none (no result: CYP2C9 inh, MRP resist rev, CYP2C19 inhib, CYP2C19 activ, CYP2C9 act)
O=C(CSc1nnc(-c2cccnc2)n1-c1ccccc1)N1CCN(c2ccc(F)cc2)CC1	CYP2C9 inh 64, CYP2C19 inhib 92
CCOc1ccc(C(CC(=O)O)NC(=O)c2ccco2)cc1OC (centres undefined)	none
COc1ccccc1OCCN1CSC(=S)N(C)C1	none (no result: CYP2C9 inh, MRP resist rev, CYP2C19 inhib, CYP2C19 activ, CYP2C9 act)
O=C(OCC(F)(F)C(F)F)c1ccccc1C(=O)Oc1ccc(F)cc1F	CYP2C9 inh 75.9, CYP2C19 inhib 90.5
CCOc1ccc(N(CC(=O)O)S(=O)(=O)c2ccc(OC)c(OC)c2)cc1	none
COc1ccc(S(=O)(=O)Nc2ccc(CC#N)cc2)cc1	CYP2C9 inh 85, CYP2C19 inhib 100 (no result: MRP resist rev)
COC(=O)c1ccc(CSc2nnc(-c3ccncc3)o2)o1	CYP2C9 inh 76, CYP2C19 inhib 91
Cc1cc2c(cc1C)CSC(c1ccc3ccccc3c1O)SC2	CYP2C9 inh 91.6, CYP2C19 inhib 52.6
Cc1cc(C)c(OC2(c3ccccc3)OC(=O)c3ccccc32)c(C)c1 (centres undefined)	CYP2C9 inh 55, CYP2C19 inhib 54 (no result: MRP resist rev)
COc1cc(OC)cc(C(=O)N2CCC(n3c(C)nc4cc(F)ccc43)CC2)c1	CYP2C9 inh 67
N#Cc1c(SCC(=O)O)nc(-c2ccccc2)c2c1CCCC2	none
Cc1ccc(NC(=O)c2ccc(NS(=O)(=O)c3c(C)noc3C)cc2)cc1C	CYP2C9 inh 79
Cc1ccc(C)c(NC(=O)CN(C)C(=O)COc2ncnc3sccc23)c1	none (no result: CYP2C9 inh, MRP resist rev, CYP2C19 inhib, CYP2C19 activ, CYP2C9 act)
COc1ccc(C)cc1S(=O)(=O)NCCC1=CCCCC1	none
CN1C(=O)C(Cl)(Cl)C(=O)c2ccccc21	none (no result: CYP2C9 inh, MRP resist rev, CYP2C19 inhib, CYP2C19 activ, CYP2C9 act)
CCN(CC)S(=O)(=O)c1ccc(Oc2ccccc2)cc1	CYP2C9 inh 66
